Assay outcomes (PubChem)
D2 PAM-1: potentiates the human D2 dopamine receptor allosterically; P14416; potentiation, % (test concentration not listed); DiscoveRx D2 beta-arrestin cells, luminescence, 90 min; 100% = 57 uM dopamine signal; actives 0.23% (n = 360,000); in the data active = potentiation above about 50%; inconclusive = mostly about 30% to 49%
Target sequence (P14416 whole entry, looked up): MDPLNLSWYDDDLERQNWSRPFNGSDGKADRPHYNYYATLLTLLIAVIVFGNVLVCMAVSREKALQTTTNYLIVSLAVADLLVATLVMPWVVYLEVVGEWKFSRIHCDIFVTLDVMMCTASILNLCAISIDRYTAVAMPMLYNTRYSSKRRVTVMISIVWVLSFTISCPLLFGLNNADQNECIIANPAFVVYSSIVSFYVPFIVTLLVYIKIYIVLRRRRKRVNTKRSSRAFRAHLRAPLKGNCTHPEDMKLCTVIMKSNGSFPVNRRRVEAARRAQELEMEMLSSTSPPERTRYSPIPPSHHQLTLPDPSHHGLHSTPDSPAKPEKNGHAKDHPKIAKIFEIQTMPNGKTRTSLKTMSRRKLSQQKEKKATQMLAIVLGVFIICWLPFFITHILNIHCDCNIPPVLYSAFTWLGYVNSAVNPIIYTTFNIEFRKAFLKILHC
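PathHunter beta-arrestin assay in DiscoveRx D2 cells. Compounds were added with an EC20 of dopamine (50 nM final) for 90 min at 37 deg C. Luminescence was read 1 h after detection reagent, with 57 uM dopamine as the EC100 control.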
D2 ag-1: activates the human D2 dopamine receptor; HEK293 T-REx D2 cells, calcium flux agonist mode; activation, % at 2 µM; actives 0.53% (n = 340,000); AID 485358; P14416;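 active = activation over 3 SD above normal in the single-dose calcium agonist read, cut at about 30% in these data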; note: 0% is about no effect
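Tetracycline-induced HEK293 T-REx cells with force-coupled D2 receptor, plated overnight at 30 C, loaded with no-wash calcium dye. After a 10 s baseline, compound was pin-added and calcium flux read kinetically for 180 s; calcium rises flagged agonists.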
D2 antagonist: antagonizes the human D2 dopamine receptor | AID 485344 | HEK293 TREx D2 cells, calcium flux, dopamine EC80 | inhibition, % at 10 µM | actives 2% (n = 340,000); in the data active = inhibition above about 30%; inactive = below that, where a call was filed; note: 0% is about no effect
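Calcium flux kinetic readout in an inducible HEK293 TREx D2 line plated overnight at 30 C. After 180 s compound exposure, an EC80 dopamine challenge follows with another 180 s kinetic read to detect antagonism.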
D2 PAM-2: positively modulates the human D2 dopamine receptor allosterically; actives 0.34% (n = 340,000); HEK293 T-REx D2, calcium flux, EC20 dopamine potentiation; potentiation, % at 10 µM; AID 485347;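 active = potentiation over 3 SD above the plate norm, cut at about 30% in these data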; note: 0% is about no effect
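Tetracycline-induced Hek293 Trex D2 cells, force-coupled to calcium, loaded with no-wash calcium dye. Compound added with 180 s kinetic read for agonism, then EC20 dopamine and a further 180 s read for potentiation.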
D2 ag-2: activates the human D2 dopamine receptor. AID 624465. DiscoveRx PathHunter D2 beta-arrestin, luminescence, 90 min; 100% = 57 uM dopamine signal. P14416. actives 0.084% (n = 360,000). activation, % (test concentration not listed); in the data active = activation above about 40%; inconclusive = between about 15% and that limit
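Agonist mode: compounds alone added to overnight-plated D2 PathHunter cells for 90 min at 37 C, with 57 uM final dopamine (EC100) defining full response. Beta-arrestin recruitment detected by chemiluminescent reagent, read after 1 h at ambient temperature.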
D3 arrestin ag: D3 receptor agonism confirmed, beta-arrestin readout; shares compounds with D2 ag-1; DiscoveRx D3 beta-arrestin cells, luminescence, 90 min; Potency, µM (top dose mostly 76.9 µM), without a hit: at the highest dose activation, usual class: activators; actives 4% (n = 2,300); AID 720506;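 note: potency is the fitted concentration of half-maximal effect; 100% = dopamine control response; nearly all actives have a fitted effect of over 70% in size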
D2 ag-3: D2 receptor agonism, beta-arrestin counterscreen; DiscoveRx PathHunter D2 beta-arrestin, luminescence, 90 min; response scale: percent relative to full dopamine signal; Potency, µM (doses to about 76.9 µM), inactives show at the highest dose activation, hits mostly activators; shares compounds with D2 ag-1; actives 5.9% (n = 2,300); note: potency is the fitted concentration of half-maximal effect; % of control where 0% means no effect; nearly all actives have a fitted effect of over 70% in size
An asterisk follows results filed as active; ? = inconclusive; · = not tested or not shown. A selection: hits, their analogues and other compounds. The true share with any hit is near 2.4%. Unless noted, calls come from the whole dose curve; as a rule, active = well fitted activation curve with a large enough effect; inconclusive = small, poorly fitted or top-dose-only effect; inactive = flat fitted curve, though single readings scatter.

SMILES | D2 PAM-1 | D2 ag-1 | D2 antagonist | D2 PAM-2 | D2 ag-2 | D3 arrestin ag | D2 ag-3
CC(OC(=O)C1CCCC1)C(=O)Nc1ncc(Cl)cc1Cl (stereo not given) | -1.3 | 0.3 | -5.9 | 4.2 | 2.2 | -2.6% | -1.7%
O=C(CC1NCCc2ccccc21)Nc1ccc(Oc2ccccc2)cc1 (stereo not given) | 9.8 | 67.9* | 60.3* | -37.4 | 9.5 | -9.2% | 0.0%
Cc1[nH]c2ccccc2c1/C=N/Nc1ccc([N+](=O)[O-])cc1 | -17.5 | 21.9 | 20.0 | -1.6 | -11.8 | · | ·
CCCCOc1cccc(NC(=O)c2cccc(C(=O)Nc3cccc(OCCCC)c3)c2)c1 | · | 1.7 | · | 6.2 | · | · | ·
O=C(NCCN1CCN(c2ccccc2)CC1)Nc1ccccc1Br | -8.2 | 59.2* | 76.0* | -20.2 | 0.5 | 19.6% | 11.5%
COc1ccc(-c2cc(C(C)=O)c(C)n2CCC(=O)NCc2ccc(F)cc2)cc1 | · | 0.6 | · | -13.5 | · | · | ·
Cc1ccc(-c2nc3c(C)cccn3c2Nc2ccccc2C)s1 | · | 0.8 | · | 2.1 | · | · | ·
CC(C)(C)SCCNC(=O)c1ccc(CN2CCc3ccccc3C2)cc1 | -13.3 | 33.7* | 9.9 | -18.6 | 0.9 | -20.5% | 3.1%
Cc1ccc(C(=O)n2nc(C)c(S(=O)(=O)N3CCCCCC3)c2C)cc1C | · | -1.0 | · | 14.7 | · | · | ·
CCOC(=O)C1=C(c2ccccc2)NC(SCC(=O)Nc2cccc(C)c2)=C(C#N)C1c1ccco1 (stereo not given) | 2.1 | 0.3 | -5.1 | -19.2 | -0.8 | · | ·
CCCC(=O)Nc1ccc2c(c1)nc(CCN1CCN(c3ccccn3)CC1)n2C | -9.9 | 67.3* | 46.8* | -21.8 | 7.7 | ? | ?
O=C(O)c1ccc(Nc2nc3ccccc3n3cnnc23)cc1 | · | 0.0 | · | -18.1 | · | · | ·
Clc1ccc(OCCCN2CCCC2)cc1Cl | -12.1 | -0.3 | 7.5 | -24.3 | 2.7 | · | ·
COc1cccc(OC)c1C(=O)OCC(=O)N1CCC(Cc2ccccc2)CC1 | -3.2 | · | · | · | -0.4 | · | ·
Cc1cccc(/C=N/NC(=O)NC2CCCCC2)c1 | -7.3 | 3.3 | 26.0 | -10.4 | -6.4 | -2.5% | -2.8%
COc1cccc(N2CCN(Cc3nc(N)nc(N4CCCc5ccccc54)n3)CC2)c1 | 5.4 | 55.5* | 58.9* | -24.9 | ? | 27.5% | ?
Cc1ccc(-c2cc(-c3ccc4c(c3)NC(=O)CO4)nc3c2COc2ccc(C)cc2-3)cc1 | · | -0.3 | · | -1.1 | · | · | ·
Cc1cccc(NC(=O)Cn2c(=O)n(CCCCCC(=O)NCc3ccccc3)c(=O)c3sccc32)c1 | · | 0.0 | · | -6.7 | · | · | ·
COc1ccc(N2CCN(C(=O)CCc3c[nH]c4ccccc34)CC2)cc1 | -1.2 | 2.0 | 19.3 | 1.3 | 5.2 | · | ·
Cc1nc(-c2ccc(S(=O)(=O)N(Cc3ccccc3)C(C)C)cc2)co1 | · | -0.7 | · | 7.8 | · | · | ·
CCCN(CCC)CCNC(=O)CCC(=O)Nc1ccc2nc(N3CCN(C)CC3)cc(C)c2c1 | -8.3 | 12.7 | -3.5 | -17.8 | -2.7 | 14.1% | 15.3%
COc1ccc(-c2nc(CN3CCN(C(=O)c4ccco4)CC3)c(C)o2)cc1OC | 3.0 | 0.0 | 11.7 | 3.4 | 1.5 | · | ·
O=C(NCc1ccccc1)c1ccc(C(=O)NCc2ccccc2)cc1 | 3.3 | · | · | · | 3.9 | · | ·
COc1cc(C(C)=O)ccc1OCC(O)CN1CCN(c2ccc(F)cc2)CC1 (stereo not given) | -5.3 | 41.4* | 40.1* | -14.8 | -1.0 | 8.4% | 4.7%
O=C(CN1CCN(c2ccccc2)CC1)N1CCN(c2ccccc2)CC1 | -11.2 | 47.1* | -4.3 | -13.8 | 6.8 | ? | 21.0%
O=C(CN1C(=O)COc2ccccc21)NCCCN1CCN(c2ccccc2F)CC1 | -32.3 | 56.1* | 77.6* | -18.0 | 14.2 | 1.6% | 20.4%
CC(C)C(=O)Nc1ccc2c(c1)nc(CCN1CCN(c3ccccc3)CC1)n2C | -8.7 | 60.9* | 17.7 | -21.0 | -1.8 | ? | 7.6%
